Inconclusive results are not listed. Values without a mark were called inactive. Active and inactive are the calls of the source. Calls come from the whole dose curve; as a rule, active = well fitted curve in the direction sought with a large enough effect; inconclusive = small, poorly fitted or top-dose-only effect, or another doubt; inactive = no such curve, though single readings can be large; an effect the other way counts as inactive or inconclusive.

In experiment [1] the target is Rap guanine nucleotide exchange factor 3 (Homo sapiens) (UniProt O95398). Description: Confirmatory qHTS for agonist of cAMP-regulated guanine nucleotide exchange factor 3 (EPAC1) (AID 1645881).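 For activation: EPAC1 catalysed release of BODIPY-GDP from Rap1B seen as fluorescence loss; 100% = effect of cAMP agonist control.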 Note: nearly all actives have a fitted effect of over 75% in size. Note: potency is the fitted concentration of half-maximal effect.
Experiment [2] has as its target Rap guanine nucleotide exchange factor 4 (Homo sapiens) (UniProt Q8WZA2). Description: Confirmatory qHTS for agonist of cAMP-regulated guanine nucleotide exchange factor 4 (EPAC2) (AID 1645884). For activation: % is set by controls: 0 for no effect and ±100 for the full control effect.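 Note: nucleotide exchange releases bodipy-GDP from Rap1 and this lowers its fluorescence; nearly all actives have a fitted effect of over 65% in size.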 Note: potency is the fitted concentration of half-maximal effect. On the technique in general: Quantitative high-throughput screening tests each substance at several concentrations.
For experiment [3] the target is unchanged. The experiment is described as follows: Confirmatory qHTS for antagonist of cAMP-regulated guanine nucleotide exchange factor 4 (EPAC2) (AID 1645885). Note: % is set by controls: 0 for no effect and ±100 for the full control effect; nearly all actives have a fitted effect of over 25% in size.
In experiment [4] the target is Rap guanine nucleotide exchange factor 3 (Homo sapiens) (UniProt O95398). Description: Counterscreen qHTS for agonist of cAMP-regulated guanine nucleotide exchange factor 3 (EPAC1) (AID 1645889). Note: % of control where 0% means no effect; nearly all actives have a fitted effect of over 40% in size. Summed up:
(§1)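 Rap1B–BODIPY-GDP (250 nM) with 50 uM GDP; compounds pin-transferred to 9.74 nM–152 uM final (activator) or from 7.32 nM upwards (inhibitor). Fluorescence Ex/Em 480/540 nm read at 5 and 30 min, then after adding cAMP or buffer, at room temperature.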
(Counterscreens check selectivity or assay interference.)

Experiment [5] has the same target. The experiment is described as follows: Counterscreen qHTS for antagonist of cAMP-regulated guanine nucleotide exchange factor 3 (EPAC1) (AID 1645888).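 Note: fluorescence loss as bound BODIPY-GDP is released from Rap1B; % of control where 0% means no effect.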 Summed up: as §1

Rap guanine nucleotide exchange factor 3 (Homo sapiens), sequence (O95398 whole entry, looked up): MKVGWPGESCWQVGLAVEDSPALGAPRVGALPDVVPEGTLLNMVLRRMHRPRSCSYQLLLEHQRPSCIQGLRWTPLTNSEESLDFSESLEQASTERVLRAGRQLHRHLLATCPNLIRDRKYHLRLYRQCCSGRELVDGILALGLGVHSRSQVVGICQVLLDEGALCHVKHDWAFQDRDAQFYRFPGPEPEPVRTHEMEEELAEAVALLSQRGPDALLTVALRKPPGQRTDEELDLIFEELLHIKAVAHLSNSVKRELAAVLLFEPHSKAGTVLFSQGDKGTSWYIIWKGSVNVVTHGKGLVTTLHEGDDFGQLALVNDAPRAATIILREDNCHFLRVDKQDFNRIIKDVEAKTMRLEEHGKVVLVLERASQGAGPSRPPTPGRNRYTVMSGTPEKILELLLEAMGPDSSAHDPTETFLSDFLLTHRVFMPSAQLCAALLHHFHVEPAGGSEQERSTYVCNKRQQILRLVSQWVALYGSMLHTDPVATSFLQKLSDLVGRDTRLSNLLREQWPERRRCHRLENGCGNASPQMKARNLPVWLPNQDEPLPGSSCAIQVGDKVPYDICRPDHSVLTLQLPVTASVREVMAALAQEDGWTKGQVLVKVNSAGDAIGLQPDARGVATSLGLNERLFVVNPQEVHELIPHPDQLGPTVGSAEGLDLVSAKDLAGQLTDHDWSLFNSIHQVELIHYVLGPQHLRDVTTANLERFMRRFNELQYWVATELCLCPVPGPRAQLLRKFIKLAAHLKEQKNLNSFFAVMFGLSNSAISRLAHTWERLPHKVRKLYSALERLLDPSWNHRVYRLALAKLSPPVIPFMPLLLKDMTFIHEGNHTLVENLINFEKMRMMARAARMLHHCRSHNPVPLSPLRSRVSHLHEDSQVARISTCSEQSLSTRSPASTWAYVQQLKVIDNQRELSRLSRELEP
Rap guanine nucleotide exchange factor 4 (Homo sapiens), sequence (Q8WZA2 whole entry, looked up): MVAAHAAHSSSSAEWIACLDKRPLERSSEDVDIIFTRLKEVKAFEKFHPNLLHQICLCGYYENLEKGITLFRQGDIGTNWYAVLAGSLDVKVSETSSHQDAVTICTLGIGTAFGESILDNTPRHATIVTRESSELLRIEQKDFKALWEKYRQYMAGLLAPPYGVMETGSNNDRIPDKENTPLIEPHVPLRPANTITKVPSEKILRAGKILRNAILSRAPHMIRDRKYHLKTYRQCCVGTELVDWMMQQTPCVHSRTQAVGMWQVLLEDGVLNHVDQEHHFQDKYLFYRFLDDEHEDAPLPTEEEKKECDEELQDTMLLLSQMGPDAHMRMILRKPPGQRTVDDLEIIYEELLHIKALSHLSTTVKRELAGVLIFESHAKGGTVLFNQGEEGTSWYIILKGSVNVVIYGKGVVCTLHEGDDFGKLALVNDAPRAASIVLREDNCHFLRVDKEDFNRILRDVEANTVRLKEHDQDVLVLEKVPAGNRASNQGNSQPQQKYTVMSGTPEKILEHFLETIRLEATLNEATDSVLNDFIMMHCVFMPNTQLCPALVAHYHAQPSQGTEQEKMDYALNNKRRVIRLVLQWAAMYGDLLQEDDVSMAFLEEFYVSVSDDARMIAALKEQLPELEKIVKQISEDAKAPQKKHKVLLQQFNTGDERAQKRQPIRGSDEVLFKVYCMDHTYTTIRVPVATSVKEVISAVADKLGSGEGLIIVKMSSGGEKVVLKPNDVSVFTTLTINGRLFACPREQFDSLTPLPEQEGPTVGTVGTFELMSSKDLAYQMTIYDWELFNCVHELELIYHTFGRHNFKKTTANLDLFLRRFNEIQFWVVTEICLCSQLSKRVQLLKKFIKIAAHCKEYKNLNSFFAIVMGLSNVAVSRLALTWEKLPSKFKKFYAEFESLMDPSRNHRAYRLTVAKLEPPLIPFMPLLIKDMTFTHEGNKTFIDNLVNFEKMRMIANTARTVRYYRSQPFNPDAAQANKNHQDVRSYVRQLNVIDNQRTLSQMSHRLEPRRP

As to `CC(=O)Nc1cccc(/C(C)=N/Nc2ccc(S(=O)(=O)Nc3ccccc3C(=O)O)cc2[N+](=O)[O-])c1`, the Potency entry in experiment [1], in experiment [2], in experiment [3] and in experiment [4] was “inactive” in each case.

For `CC(C)C(=O)Nc1nc2c(s1)CC(C(C)(C)C)CC2` (centres undefined), the Potency result in experiment [1], in experiment [2], in experiment [3] and in experiment [4] was “inactive” each time.

On to `CCOc1ccccc1CNC(=O)Cn1nc(C)c2c(C)n(-c3ccc(C)cc3)nc2c1=O`, for which the Potency entry in experiment [1] and in experiment [3] was “inactive” in each case. Further, the activation is -0.659% [at 17.1 µM, percent relative to cAMP agonist control] in experiment [2] and 18.3% [at 30.8 µM] in experiment [4].

`CCN1CC=C2C(C#N)=C(N)C(C#N)(C#N)C(CCc3ccccc3)C2C1` (centres undefined): the Potency in experiment [1] and in experiment [2] was 50.1 µM (active) in each case. In addition, in experiment [5], the Potency result is “inactive”.

Turning to `Cc1ccc(-c2ccc(CN3C(C(C)C)C(=O)N(Cc4cn(CCC5OCCO5)nn4)CCS3(=O)=O)cc2)c(C)c1` (centres undefined), the Potency entry in experiment [1], in experiment [2] and in experiment [5] was “inactive” in each case.

As to `FC(F)(F)C1=Nc2cccc3cccc(c23)N1`, the Potency entry in experiment [1], in experiment [2] and in experiment [5] was “inactive” throughout.

`CCOC(=O)C1=CCN(S(=O)(=O)c2ccccc2C)C1c1ccc(Cl)c(Cl)c1` (centres undefined): the Potency entry in experiment [1], in experiment [2] and in experiment [5] was “inactive” each time.

For `Cc1ccc(S(=O)(=O)Oc2cccc(/C=N/Nc3ccc(C(=O)O)cc3)c2)cc1`, the Potency entry in experiment [1], in experiment [2] and in experiment [5] was “inactive” in each case.

Regarding `CC(c1ccon1)N(C)Cc1cn(C)nc1-c1cccc(Cl)c1` (centres undefined), the Potency result in experiment [1], in experiment [2] and in experiment [5] was “inactive” in each case.

For `CN1CCc2nc3sc(C(=O)C45CC6CC(CC(C6)C4)C5)c(N)c3cc2C1`, the Potency entry in experiment [1] and in experiment [5] was “inactive” in each case. For the same molecule, the Potency in experiment [2] was 100 µM (active).

Regarding `O=C(Nc1nc(-c2ccc(F)cc2)cs1)C1CCN(C(=O)c2ccc(F)cc2)CC1`, the Potency entry in experiment [1], in experiment [2] and in experiment [5] was “inactive” each time.

On to `Nc1ccc(C(=O)N2CCN(S(=O)(=O)c3ccc(Cl)s3)CC2)cc1[N+](=O)[O-]`, for which the Potency result in experiment [1], in experiment [2] and in experiment [5] was “inactive” throughout.

On to `CCCCOC(=O)CCn1c(=S)oc2ccccc21`, for which the Potency result in experiment [1], in experiment [2] and in experiment [5] was “inactive” in each case.

On to `O=C1NC[C@H](Cc2ccc(O)cc2)N(C[C@@H]2CCCN2C[C@H](Cc2ccc(O)cc2)N2C[C@H](Cc3ccccc3)N(CC3CCCCCC3)C(=O)C2=O)C1=O`, for which the Potency result in experiment [1], in experiment [2] and in experiment [5] was “inactive” throughout.

With `CCOC1=C2[C@@H](CN(S(=O)(=O)c3ccc(C)cc3)[C@H]2c2ccccc2Cl)[C@H]2C(=O)NC(=O)[C@H]2C1`, the Potency entry in experiment [1], in experiment [2] and in experiment [5] was “inactive” in each case.

Turning to `CC(C)CCNC(=O)c1cnn2c(C(F)(F)F)cc(-c3ccco3)nc12`, the Potency result in experiment [1], in experiment [2], in experiment [5] and in experiment [4] was “inactive” throughout.

For the molecule `N#C/C(=C(/O)c1ccccc1F)c1nc2cc(C(F)(F)F)ccc2s1`, in experiment [1], the Potency result was “inactive”. The activation in experiment [2] was 1.01% [at 17.1 µM, percent relative to cAMP agonist control]. The activity change, negative = inhibition in experiment [5] is 14.7% [at 30.8 µM].

`COc1cccc(COC(=O)CSCC(=O)Nc2cccc(C)c2)c1OC`: the Potency result in experiment [1], in experiment [2] and in experiment [5] was “inactive” throughout.

As to `CCCN(CC(=O)Nc1ccccc1C)C(=O)C1CCN(c2ncnc3sc(C)c(C)c23)CC1`, the Potency entry in experiment [1], in experiment [2] and in experiment [5] was “inactive” in each case.

Consider `Cc1cc(NS(=O)(=O)c2ccc(NC(=S)NC(=O)/C=C/c3ccccc3)cc2)no1`, for which the Potency result in experiment [1] is “inactive”. Also, in experiment [2], the activation was 1.85% [at 17.1 µM, percent relative to cAMP agonist control]. For the same molecule, the activity change, negative = inhibition in experiment [5] was -2.1% [at 30.8 µM].

In the case of `CC(C)C[C@H]1COCCS(=O)(=O)N1Cc1ccc(Cl)c(Cl)c1`, in experiment [1], the Potency entry is “inactive”. Besides, the activation in experiment [2] was 1.63% [at 17.1 µM, percent relative to cAMP agonist control]. For the same molecule, in experiment [5], the activity change, negative = inhibition is -4.43% [at 30.8 µM].

With `CCOc1ccc(S(=O)(=O)Nc2nc3ccccc3nc2-n2ccc(=NC(=O)c3cccs3)cc2)cc1`, the Potency result in experiment [1], in experiment [2] and in experiment [5] was “inactive” in each case.

As for `Cc1ccccc1-c1cc2nc(NCCN3CCNC3=O)n(C)c(=O)c2s1`, the Potency result in experiment [1], in experiment [2], in experiment [5] and in experiment [4] was “inactive” in each case.

In the case of `COc1ccc(-c2sc3ccc(OC)cc3c2C#CCCO)cc1`, the Potency result in experiment [1], in experiment [2] and in experiment [5] was “inactive” in each case.

Regarding `CC(C)n1c(CNC(=O)c2ccccc2F)nnc1SCC(=O)NC1CCCCC1`, the Potency result in experiment [1], in experiment [2] and in experiment [5] was “inactive” in each case.

Consider `Cc1ccccc1-c1ccc(CN2C(C(C)C)C(=O)N(Cc3cn(CCC4OCCO4)nn3)CCS2(=O)=O)cc1` (centres undefined), for which the Potency entry in experiment [1], in experiment [2], in experiment [5] and in experiment [4] was “inactive” each time.

With `COCCNc1nc(Oc2cccc(F)c2)c2sccc2n1`, the Potency result in experiment [1], in experiment [2] and in experiment [5] was “inactive” throughout.

Regarding `CC(C)NC(=O)c1sc2nc(-c3cccs3)cc(-c3cccs3)c2c1N`, the Potency entry in experiment [1], in experiment [2] and in experiment [5] was “inactive” throughout.

As for `O=C(CSc1n[nH]c(=O)[nH]c1=O)Nc1ccc2c(c1)C(=O)c1ccccc1C2=O`, the Potency entry in experiment [1], in experiment [2], in experiment [5] and in experiment [4] was “inactive” throughout.

`C[C@@H]1CCCCCCCCC(=O)OCCN1C(=O)OC(C)(C)C`: the Potency result in experiment [1], in experiment [2], in experiment [5] and in experiment [4] was “inactive” each time.

Regarding `Oc1ccc(NCc2ccccc2OCc2ccccc2Cl)cc1`, the Potency entry in experiment [1], in experiment [2] and in experiment [5] was “inactive” in each case.

With `C/C(=N/NS(=O)(=O)c1ccc(C(C)(C)C)cc1)c1ccc2c(c1)OCO2`, in experiment [1], the Potency result is “inactive”. In addition, in experiment [2], the activation was 7.62% [at 17.1 µM, percent relative to cAMP agonist control]. Also, in experiment [5], the activity change, negative = inhibition is -17.7% [at 30.8 µM].

The values above are taken from PubChem BioAssay (NCATS).
